Laboratory results taken from PubChem BioAssay (EPA / NIEHS).
“And” between values parts separate entries of the source, which are not always exact repeats. Identical values can stand only once. Some compounds were tested as several samples or in several runs, with calls that do not always agree. The source made the active and inactive calls. Rule for the calls: active = hit-call score of the fitted dose curve at least 0.9, where 1 is the maximum; inactive = score below 0.9.

Columns and labels:
[1] = ATG_E_Box_CIS: Attagene CIS-FACTORIAL HepG2 Assay for human Enhancer Box (E-box) (AID 2282936); conditions: HepG2 E-box cis-reporter transcription, actives raise or lower the signal
How it was run: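 Measured 24 h post-dosing in HepG2 cells transfected with multiple cis-regulated reporter units, signal being reporter mRNA induction detected by fluorescent RT-PCR with capillary electrophoresis; gain or loss fitted against DMSO.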

[2] = ATG_M_61_CIS: Attagene CIS-FACTORIAL HepG2 Assay for M61 Transcription Factor (Internal Marker) (AID 2282937); conditions: HepG2 Attagene CIS-FACTORIAL M61 internal marker reporter; actives raise or lower the signal
How it was run: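 Multiplexed reporter mRNA assay, HepG2 human hepatoma cells, 24 h treatment. Signal: FAM-labelled, HpaI-digested RT-PCR fragments by CE. Fit: bidirectional, baseline DMSO.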

[3] = ATG_EGR_CIS: Attagene CIS-FACTORIAL HepG2 Assay for human Early Growth Response 1 (EGR1) (AID 2282938); conditions: HepG2 Attagene CIS-FACTORIAL EGR reporter mRNA; actives raise or lower the signal
How it was run: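 Multiplexed cis-reporter system in human hepatoma HepG2 cells, transiently transfected. Cells are dosed for 24 h; reporter transcripts are amplified, fluorescently tagged and sized by capillary electrophoresis, with DMSO as negative control.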

[4] = ATG_M_19_CIS: Attagene CIS-FACTORIAL HepG2 Assay for M19 Transcription Factor (Internal Marker) (AID 2282939); conditions: HepG2 Attagene CIS-FACTORIAL M19 internal marker reporter; actives raise or lower the signal
How it was run: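 In this multiplexed cell assay, transiently transfected HepG2 reporter units report endogenous transcription-factor activity; after 24 hours of treatment, labelled reporter cDNA fragments are quantified by capillary electrophoresis and fitted bidirectionally against DMSO.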

[5] = ATG_ERE_CIS: Attagene CIS-FACTORIAL HepG2 Assay for Estrogen Response Element (ERE) (AID 2282940); conditions: HepG2 ERE cis-reporter, Attagene RNA transcript; actives raise or lower the signal
How it was run: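 Measuring endogenous transcription factor output, the assay doses transfected HepG2 cells for 24 hours and quantifies reporter transcripts by fluorescent RT-PCR and capillary electrophoresis, with DMSO as baseline.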

[6] = ATG_Ets_CIS: Attagene CIS-FACTORIAL HepG2 Assay for human Erythroblast Transformation Specific (ETS) (AID 2282941); conditions: HepG2 ETS cis-reporter transcription, actives raise or lower the signal
How it was run: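 Endogenous transcription factor activity read as reporter mRNA via RT-PCR and capillary electrophoresis, with gain or loss fitted bidirectionally against DMSO. Human HepG2 liver cells, transiently transfected CIS reporter constructs, 24 h exposure.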

[7] = target: Hepatocyte nuclear factor 3-beta (Homo sapiens) (UniProt Q9Y261); experiment: ATG_FoxA2_CIS: Attagene CIS-FACTORIAL HepG2 Assay for human Forkhead box A2 (FOXA2) (AID 2282942); conditions: HepG2 cis-reporter transcription factor activity, 24 h; actives raise or lower the signal
Chain of Hepatocyte nuclear factor 3-beta (Homo sapiens) (Q9Y261 whole entry, looked up): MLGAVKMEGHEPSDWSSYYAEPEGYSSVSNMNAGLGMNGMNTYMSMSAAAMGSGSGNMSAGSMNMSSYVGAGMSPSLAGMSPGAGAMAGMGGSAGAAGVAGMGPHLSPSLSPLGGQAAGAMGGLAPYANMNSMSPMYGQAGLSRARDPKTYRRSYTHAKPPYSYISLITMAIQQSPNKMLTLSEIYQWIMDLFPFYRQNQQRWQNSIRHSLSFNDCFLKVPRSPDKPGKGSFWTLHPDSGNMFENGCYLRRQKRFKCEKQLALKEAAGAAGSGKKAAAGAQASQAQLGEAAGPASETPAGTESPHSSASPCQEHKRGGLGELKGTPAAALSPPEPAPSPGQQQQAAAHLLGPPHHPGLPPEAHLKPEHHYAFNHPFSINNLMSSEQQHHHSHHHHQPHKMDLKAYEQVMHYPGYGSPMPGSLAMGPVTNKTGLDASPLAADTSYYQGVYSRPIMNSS
How it was run: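 Multiplexed cis-element reporter assay in transiently transfected HepG2. Twenty-four hours post-dosing, RNA was reverse-transcribed, amplified, FAM-labelled, HpaI-digested and separated by CE. Activity gain or loss relative to DMSO.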

[8] = ATG_FoxO_CIS: Attagene CIS-FACTORIAL HepG2 Assay for human Forkhead box O (FoxO) (AID 2282943); conditions: HepG2 Attagene cis-reporter, FoxO element, mRNA; actives raise or lower the signal
How it was run: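 HepG2 cells transiently transfected with cis-promoter-driven multiple reporter transcription units; 24 h after chemical dosing, reporter mRNA quantified by RT-PCR, fluorescent primer extension, HpaI digestion and capillary electrophoresis. Bidirectional fitting versus DMSO baseline.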

[9] = ATG_GATA_CIS: Attagene CIS-FACTORIAL HepG2 Assay for human GATA Binding Protein (AID 2282944); conditions: HepG2 GATA cis-element reporter, Attagene multiplex mRNA; actives raise or lower the signal
How it was run: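 Measures endogenous transcription factor-driven reporter mRNA in HepG2 cells transiently carrying cis-regulated constructs. 24 h dosing; RNA via oligo(dT) reverse transcription, PCR, HpaI digestion, capillary electrophoresis; fitted relative to DMSO.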

[10] = ATG_GLI_CIS: Attagene CIS-FACTORIAL HepG2 Assay for human Zinc Finger Protein GLI1 (AID 2282945); conditions: HepG2, Attagene cis-factorial reporter mRNA, GLI element; actives raise or lower the signal
How it was run: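 HepG2 cells transiently transfected with cis-promoter multiplexed reporter units report endogenous transcription factor activity. After 24 h chemical exposure, reporter mRNA was quantified by RT-PCR, 6-FAM labelling, HpaI digestion and capillary electrophoresis, with bidirectional fitting against DMSO.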

Measured: AC50

CCCCCCCCCCCCCCOS(=O)(=O)O
inactive: all assays above

NC1CCCCC1
inactive: all assays above

CCCCCCCCCC[N+](C)(C)[O-]
not listed: [7]
inactive: all other assays above

OCC(CO)n1cnc(-c2ccc(F)cc2)c1-c1ccnc(Oc2ccccc2)n1
inactive: all assays above

COC(=O)CCC(=O)OC
inactive: all assays above

COc1ccc(OC(F)(F)F)cc1CN[C@H]1CCCN[C@H]1c1ccccc1
active: [1] 11 µM
not listed: [7]
inactive: all other assays above

O=C(O)CN(CC(=O)O)CC(=O)O
inactive: all assays above

CCCCc1nc2cccnc2n1Cc1ccc(-c2ccccc2-c2nnn[nH]2)cc1
not listed: [7]
inactive: all other assays above

Cc1ccc(C(C)(C)C)c(O)c1
active: [3] 158 µM | [5] 25.1 µM | [6] 63.7 µM
inactive: all other assays above

CN(C)C(=O)NC1(c2ccccc2)CCN(CCC[C@]2(c3ccc(Cl)c(Cl)c3)CCCN(C(=O)c3ccccc3)C2)CC1
active: [1] 4.17 µM | [3] 2.75 µM
inactive: all other assays above

CCN(CC)CCOc1ccc(C(=C(Cl)c2ccccc2)c2ccccc2)cc1
active: [1] 11.9 µM | [3] 6.34 µM | [9] 17.6 µM | [10] 9.35 µM
inactive: [1] | [2] | [3] | [4] | [6] | [8] | [9] | [10]

CCC(C)N(C)C(=O)c1cc2ccccc2c(-c2ccccc2Cl)n1 (stereo unspecified)
active: [3] 62.5 µM
inactive: all other assays above

O=[Si]=O
not listed: [7]
inactive: all other assays above

Cc1ccc(-c2cc(C(F)(F)F)nn2-c2ccc(S(N)(=O)=O)cc2)cc1
inactive: all assays above

CC(=O)O[C@]1(C(C)=O)CC[C@H]2[C@@H]3C=C(Cl)C4=CC(=O)[C@@H]5C[C@@H]5[C@]4(C)[C@H]3CC[C@@]21C
inactive: [1] | [2] | [3] | [4] | [6] | [8] | [9] | [10]
active: [1] 165 µM and 78.6 µM and 50.5 µM | [3] 27.9 µM and 40.3 µM and 100 µM | [4] 180 µM | [8] 150 µM and 158 µM and 48.6 µM | [9] 174 µM and 48.9 µM | [10] 100 µM and 145 µM

CC1=C(C)S(=O)(=O)CCS1(=O)=O
active: [1] 100 µM
not listed: [7]
inactive: all other assays above

O=C1CCCCC1
inactive: all assays above

CN(C)CCCN(C)CCCN(C)C
inactive: all assays above

c1ccc2occc2c1
inactive: all assays above

COc1ccc(C(=O)Nc2nc3ccccc3c(NCc3ccccc3)c2C#N)cc1
active: [5] 1.46 µM
not listed: [7]
inactive: all other assays above

O=C(NS(=O)(=O)/C=C/c1cccs1)c1ccc(F)cc1Br
not listed: [7]
inactive: all other assays above

CC(C)OC(=O)C(C)(C)Oc1ccc(C(=O)c2ccc(Cl)cc2)cc1
active: [3] 38.4 µM | [5] 27.7 µM
not listed: [7]
inactive: all other assays above

NC(=Nc1ccccc1)Nc1ccccc1
active: [3] 39.2 µM
inactive: all other assays above

CCCCCCC(CCCCCCCCCCC(=O)OCC(COC(C)=O)OC(C)=O)OC(C)=O (stereo unspecified)
inactive: all assays above

CC(=O)[C@@]1(O)CC[C@H]2[C@@H]3CCC4=CC(=O)CC[C@]4(C)[C@H]3CC[C@@]21C
inactive: [1] | [2] | [3] | [4] | [6] | [7] | [8] | [9] | [10]
active: [1] 4.34 µM and 27 µM and 33.6 µM

CC(C)c1cccc(C(C)C)c1
inactive: all assays above

CC1(C)C(=O)NC(=O)N1CO
active: [5] 158 µM
inactive: all other assays above

CCCCCCCC(=O)OC
inactive: all assays above

Cc1c(C)c2c(c(C)c1O)CCC(C)(COc1ccc(CC3SC(=O)NC3=O)cc1)O2 (stereo unspecified)
active: [5] 0.221 µM
inactive: all other assays above

NCCOCCOCCN
not listed: [5]
inactive: all other assays above

CC(=O)CC(c1ccccc1)c1c(O)c2ccccc2oc1=O (stereo unspecified)
not listed: [5]
inactive: all other assays above

Nc1nc(Cl)nc2c1ncn2[C@H]1C[C@H](O)[C@@H](CO)O1
active: [1] 11.4 µM
not listed: [5]
inactive: all other assays above

CN(C)CCCN1c2ccccc2Sc2ccc(Cl)cc21
active: [3] 13.2 µM
not listed: [5]
inactive: all other assays above

Nc1nc(=S)c2[nH]cnc2[nH]1
active: [5] 98.1 µM
not listed: [7]
inactive: all other assays above

Oc1ccccc1O
not listed: [5]
inactive: all other assays above

C/C=C/c1ccc(OC)cc1
not listed: [5]
inactive: all other assays above

CCCCC(CC)COP(=O)(OCC(CC)CCCC)OCC(CC)CCCC (stereo unspecified)
not listed: [5]
inactive: all other assays above

CCCC[C@H]1CN(CC2CCOCC2)C(=O)OC12CCN(C1(C)CCN(C(=O)c3c(C)ncnc3C)CC1)CC2
not listed: [5]
inactive: all other assays above

CC(C)(O)c1ccc(CNC(=O)c2cccnc2Oc2ccc(F)cc2)cc1
not listed: [5]
inactive: all other assays above

CCCCCCC(C=O)=Cc1ccccc1
not listed: [5]
inactive: all other assays above

O=C1OC(c2ccc(O)cc2)(c2ccc(O)cc2)c2ccccc21
active: [1] 176 µM | [3] 20.8 µM | [7] 177 µM | [10] 159 µM
not listed: [5]
inactive: all other assays above
